Bioassay records as filed in PubChem BioAssay.
Tb PFK inh: T. brucei PFK enzyme inhibition | T. brucei PFK, ADP-Glo luminescence | Potency, µM (series often up to 57.5 µM), most hits filed as inhibitors | 330,000 compounds, 0.17% hits; active means well fitted inhibition curve with a large enough effect; further: nearly all actives have a fitted effect of over 60% in size
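Activity is normalized to no-enzyme wells (full inhibition) and 1.25 nM enzyme wells (no inhibition). Reaction: 0.5 mM F6P, 0.1 mM ATP, 45 min RT, ADP-Glo luminescence; concentration-response curves fitted and classed by quality.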
TSG101-PTAP inh: blocks PTAP/TSG101 interaction to inhibit HIV-1 budding; Fluorescence polarization, FITC-PTAP peptide / Tsg101 binding; Potency, µM (highest dose often 115 µM), hits mostly inhibitors; 340,000 tested, under 10 active; active means well fitted inhibition curve with a large enough effect in the main read-out, with a control signal flat, not every such curve was filed as active
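Fluorescence polarization binding of Tsg101 binding domain (10 uM final) to FITC-labeled PTAP peptide (50 nM final) in HEPES pH 7.5 buffer with NaCl, Tween 20, EDTA, TCEP. Compounds added before peptide; binding 20 min at RT.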
KCNH2 WT inh: KCNH2 (human, wildtype) channel inhibition | Q12809 | U2OS, BacMam KCNH2, thallium flux FluxOr; active compounds read low | activity change, % at 1.84 µM | 340,000 compounds, 0.37% hits | AID 720551;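 active means maximum activity change below -70%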
Target sequence (Q12809 whole entry, looked up): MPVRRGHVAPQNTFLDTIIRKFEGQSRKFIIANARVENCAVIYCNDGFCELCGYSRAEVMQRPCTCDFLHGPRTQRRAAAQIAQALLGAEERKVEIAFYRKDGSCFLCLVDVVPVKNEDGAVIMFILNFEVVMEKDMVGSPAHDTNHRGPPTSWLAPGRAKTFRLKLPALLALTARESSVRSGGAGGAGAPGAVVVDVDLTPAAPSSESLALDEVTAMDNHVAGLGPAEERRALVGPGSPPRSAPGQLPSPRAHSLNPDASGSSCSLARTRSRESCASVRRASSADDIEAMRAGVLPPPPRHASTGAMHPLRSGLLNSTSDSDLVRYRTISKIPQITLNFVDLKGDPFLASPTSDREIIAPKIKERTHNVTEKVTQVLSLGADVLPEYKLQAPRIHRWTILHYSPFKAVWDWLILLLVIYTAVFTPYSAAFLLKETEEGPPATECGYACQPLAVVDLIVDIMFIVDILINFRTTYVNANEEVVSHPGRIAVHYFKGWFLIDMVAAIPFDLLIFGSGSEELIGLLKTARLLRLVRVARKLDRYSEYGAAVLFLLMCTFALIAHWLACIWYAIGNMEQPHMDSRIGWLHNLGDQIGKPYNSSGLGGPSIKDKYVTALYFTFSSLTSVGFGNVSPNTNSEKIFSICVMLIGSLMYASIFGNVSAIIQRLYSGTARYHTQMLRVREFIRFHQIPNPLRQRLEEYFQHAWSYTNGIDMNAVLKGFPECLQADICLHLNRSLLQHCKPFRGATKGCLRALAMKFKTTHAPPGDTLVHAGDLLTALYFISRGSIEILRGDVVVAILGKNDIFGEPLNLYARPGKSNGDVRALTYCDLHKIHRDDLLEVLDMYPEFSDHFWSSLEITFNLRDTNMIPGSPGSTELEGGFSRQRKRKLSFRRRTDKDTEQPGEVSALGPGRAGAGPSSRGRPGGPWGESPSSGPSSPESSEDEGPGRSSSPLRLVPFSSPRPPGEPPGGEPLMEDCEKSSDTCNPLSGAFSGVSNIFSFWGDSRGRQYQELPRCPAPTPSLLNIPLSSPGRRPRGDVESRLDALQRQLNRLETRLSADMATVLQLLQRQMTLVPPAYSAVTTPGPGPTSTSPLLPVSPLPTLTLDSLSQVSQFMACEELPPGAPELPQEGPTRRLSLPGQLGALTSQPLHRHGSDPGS
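U2OS cells were transduced with wild-type KCNH2 virus (2.03 x 10^8 / mL) for 4 h at room temperature, then cultured overnight at 37 C. Thallium flux was read with FluxOr dye. Rate constants were normalized to DMSO controls.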
KCNH2 3.1 inh: blocks the human KCNH2 3.1 channel isoform; activity change, % (tested at about 1.8 µM); U2OS KCNH2 3.1, thallium flux FluxOr; active compounds read low; 340,000 compounds, 0.95% hits;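 active means maximum activity change below -70%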;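 further: thallium influx rate constant from kinetic fluorescence after stimulation buffer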
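Normalized rate constant (relative to positive and negative DMSO controls) derived from a 2 min kinetic fluorescence read after stimulation; U2OS cells expressing the 3.1 isoform via virus at 1.77 x 10^8 /mL.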
Numbers stand for hits; . = inactive; ? = inconclusive; / = no result shown. The list is not random: actives were taken first. Their share in the collection is about 1.2%.

SMILES	Tb PFK inh	TSG101-PTAP inh	KCNH2 WT inh	KCNH2 3.1 inh
O=c1[nH]cnc(O)c1C(c1ccc([N+](=O)[O-])cc1)c1c(O)nc[nH]c1=O	.	.	.	-180.8
COc1ccc(S(=O)(=O)N2CCCC2)cc1C(=O)N1CCCCC1	.	/	.	.
CC(=O)N(C)/C=C1\Sc2ccccc2C1=O	.	.	.	.
COc1ccc(S(=O)(=O)N2CCCCC2)cc1C(=O)N1CCCC1	.	.	-70	.
COc1ccc(C)cc1NC(C)C(=O)NC(=O)NC1CCCCC1 (stereo not drawn)	.	.	.	-97
CC(=O)c1cccc(NC(=O)N2CCCC2C(=O)NC2CCCC2)c1 (stereo not drawn)	.	.	.	.
Cc1ccc(/C=C(\NC(=O)c2ccc(C)cc2)C(=O)NCCCn2ccnc2)cc1	.	.	-93.7	-95.4
Cc1cc(N2CCN(C)CC2)nc2ccc(NC(=S)NCCC(C)C)cc12	.	.	.	.
O=C(NC(=S)Nc1cc([N+](=O)[O-])ccc1Cl)c1ccccc1	.	.	-168	-154
Nc1nonc1-n1nnc(C(=O)N/N=C/c2ccc(O)cc2)c1COc1ccc(F)cc1	.	.	.	.
COc1ccccc1/C=C/C=c1\sc2nc(=O)c(Cc3ccccc3)nn2c1=O	.	.	-140.0	-162.8
CN1CCN(c2nc(-c3ccccc3Cl)nc3ccccc23)CC1	.	.	.	.
COc1ccc(CN2CCC(C(=O)c3ccc(F)cc3)CC2)cc1	.	.	.	-73
Fc1cccc(F)c1[B-](F)(F)F	/	.	.	.
Cc1cc(C)nc(NS(=O)(=O)c2ccc(NS(=O)(=O)c3ccc(F)c(F)c3)cc2)n1	/	/	.	.
CCOC(=O)C1(CCOc2ccccc2)CCN(Cc2ccc(OC)c(O)c2)CC1	.	.	-77	-112
COc1ccc([C@H]2CC(=O)C=C(c3cccc(C(F)(F)F)c3)C2)cc1	.	.	.	-75
O=C(CN1CCN(C/C=C/c2ccccc2)CC1)NCc1ccccc1	.	.	/	-91
CCOC(=O)c1ccccc1NC(=O)COC(=O)CC1CCCCC1	.	.	.	.
C(#CC12CC3CC(CC(C3)C1)C2)CN1CCOCC1	.	.	-103	.
CN(C)C(CNC(C(=O)Nc1ccc([N+](=O)[O-])cc1Br)c1ccccc1)c1ccccc1 (stereo not drawn)	.	.	.	-85
C/C(=N\NC(=O)c1ccccc1OCc1ccc(F)cc1)c1ccccn1	.	.	.	.
Cc1ccc(S(=O)(=O)N2[C@@H](c3ccc(C(C)C)cc3)C(C(=O)O)=C[C@H]2C(C)(C)C)cc1	.	.	.	.
CCc1ccc2c(CN3CCN(Cc4ccccc4)CC3)cc(=O)oc2c1	.	.	-141.5	-119.8
CC(NC(=O)c1ccc(C(C)(C)C)cc1)C(c1cccs1)N1CCOCC1 (stereo not drawn)	.	.	.	.
SMILES	Tb PFK inh	TSG101-PTAP inh	KCNH2 WT inh	KCNH2 3.1 inh
Oc1ccc(-c2nc(-c3ccc(O)c(O)c3)cs2)cc1	.	.	.	.
Cc1ccc(C(=O)OC(C)C(=O)N(C)C2CCCCC2)cc1S(=O)(=O)N1CCCCC1 (stereo not drawn)	.	.	.	.
Cc1cc(OCC(=O)OCC(=O)NCc2ccc3c(c2)OCO3)ccc1Cl	.	.	.	.
Clc1cccc(OCCn2ccnc2)c1	27µM	.	.	.
COc1ccc(-c2cc(-c3nc4ccccn4c3NCc3ccccc3)ccc2OC)cc1	.	.	-99	-101
CCN(CC)S(=O)(=O)c1cccc(NC(=O)CCNC(=O)NC23CC4CC(CC(C4)C2)C3)c1	.	.	.	.
CC1CCCCC1NC(=O)CN1CCC(NC(=O)c2ccc([N+](=O)[O-])cc2)CC1 (stereo not drawn)	.	.	.	.
c1ccc(-c2cnn3c(-c4ccccc4)c(-c4ccccc4)nc3n2)cc1	.	?	-135	-89
Cc1cc(C)n(CC(=O)O)n1	.	.	.	-182.5
O=C(NCCc1ccc(F)cc1)C1CCCO1 (stereo not drawn)	.	.	.	.
Cc1ccc(CN2CCC(C(=O)c3ccc(F)cc3)CC2)cc1	/	/	.	-75
O=C(NCCc1ccc(Cl)cc1)c1cccc(NC2=NC3CS(=O)(=O)CC3S2)c1 (stereo not drawn)	.	.	.	.
O=C(COC(=O)Cc1c(F)cccc1Cl)Nc1nnc(-c2ccccc2)o1	.	.	.	.
